The list is not random: actives were taken first. Their share in the collection is about 3.4%.
PAFAH1B2 FP inh – PAFAH1B2 (human) inhibition; P68402; recombinant PAFAH1B2, FP-rhodamine activity probe, fluorescence polarization; inhibition, % at 3.39 µM; actives 1.2% (n = 340,000); AID 492953;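 active = inhibition above the mean of all tested compounds plus 3 SD, cut at about 24% in these data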;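 note: 0% = enzyme with DMSO and 100% = wells lacking PAFAH1B2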
Target sequence (P68402 whole entry, looked up): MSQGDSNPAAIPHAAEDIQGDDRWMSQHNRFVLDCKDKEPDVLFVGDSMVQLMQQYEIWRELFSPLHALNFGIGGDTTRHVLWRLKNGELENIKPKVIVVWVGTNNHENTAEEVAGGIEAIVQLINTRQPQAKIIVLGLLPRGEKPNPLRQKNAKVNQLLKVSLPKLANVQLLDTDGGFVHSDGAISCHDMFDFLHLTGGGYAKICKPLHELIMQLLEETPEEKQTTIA
PP1 counter – PP1-alpha (human) inhibition in PP5 counter-screen; AID 2235; purified PP1alpha, OMFP fluorescence; inhibition, % at 6.7 µM; actives 0.9% (n = 320,000);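 active = inhibition above the mean inhibition of all tested compounds plus 3 SD, computed separately for each screening campaign, cut at about 15% in these data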
PAFAH1B3 FP inh – blocks human PAF acetylhydrolase 1B catalytic subunit 3; Q15102; recombinant PAFAH1B3, FP-rhodamine probe, fluorescence polarization; inhibition, % at 3.39 µM; AID 492972; actives 0.28% (n = 340,000);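 active = inhibition above the screen-wide average of all tested compounds plus 3 SD, cut at about 25% in these data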;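 note: 0% = enzyme with DMSO only and 100% = wells lacking PAFAH1B3 protein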
Target sequence (Q15102 whole entry, looked up): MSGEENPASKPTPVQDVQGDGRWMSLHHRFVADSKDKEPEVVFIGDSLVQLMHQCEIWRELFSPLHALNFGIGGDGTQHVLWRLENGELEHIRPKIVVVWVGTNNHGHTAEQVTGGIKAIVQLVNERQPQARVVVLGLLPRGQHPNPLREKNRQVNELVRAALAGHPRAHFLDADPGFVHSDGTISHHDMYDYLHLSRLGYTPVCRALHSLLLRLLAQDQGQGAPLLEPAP
pPAFAH inh – inhibitors of human plasma PAF acetylhydrolase (pPAFAH). Q13093. recombinant pPAFAH, FP-rhodamine probe fluorescence polarization. inhibition, % at 3.39 µM. actives 1.5% (n = 330,000);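 active = inhibition above the mean inhibition across the screen plus 3 SD, cut at about 25% in these data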;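 note: inhibitors block binding of the rhodamine activity-based probe so polarization drops; 0% = enzyme with DMSO and 100% = wells lacking pPAFAH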
PAFAH2 inh – PAFAH2 (human) inhibition. Q99487. recombinant PAFAH2, FP-rhodamine activity probe, fluorescence polarization. inhibition, % at 3.39 µM. actives 0.99% (n = 340,000);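 active = inhibition above the mean over all tested compounds plus 3 SD, cut at about 30% in these data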;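 note: inhibitors block probe labeling of enzyme so polarization drops; 0% = enzyme with DMSO and 100% = wells lacking PAFAH2 protein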
PP5 primary – inhibitors of human protein phosphatase 5 (PP5); AID 1987; actives 0.18% (n = 320,000); P53041; purified PP5c, OMFP substrate fluorescence; inhibition, % at 6.7 µM;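 active = inhibition above the campaign's mean inhibition across all tested compounds plus 3 SD, cut at about 9.5% in these data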;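 note: 0% = DMSO only and 100% = 100 µM cantharidin control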
* marks the source's active call; other numbers are inactive results; . = no result shown.

SMILES	PAFAH1B2 FP inh	PP1 counter	PAFAH1B3 FP inh	pPAFAH inh	PAFAH2 inh	PP5 primary
CC(C)c1ccc(NC2CCCN(C(=O)c3n[nH]c4c3CCC4)C2)cc1 (stereo not drawn)	27*	-1	2	3	3	0
CCOC(=O)Cn1c(=O)oc2cc(S(=O)(=O)Nc3ccc(F)cc3)ccc21	4	3	-2	28*	-4	3
Nc1ccc(N2CCN(C(=O)c3cccs3)CC2)cc1	1	15	4	32*	8	4
CCC1(C)CC(=O)N(c2ccc(F)c(Cl)c2)C(=O)C1	2	-1	11	0	0	0
O=C1C=CC(=O)c2c(O)c(N3CCN(CCO)CC3)c(Cl)c(O)c21	28*	.	50*	.	41*	.
Cc1ccc(-c2ccc(=O)n(CC(=O)Nc3ccc4c(c3)OCCO4)n2)cc1	0	-1	5	0	7	1
COc1cc(C(C)=O)ccc1OCC(=O)Nc1ccc(C)c(S(=O)(=O)N2CCCCCC2)c1	6	4	-1	1	1	-2
CN(C)c1ccc(NC(=O)c2ccc(COc3cccc(Cl)c3)o2)cc1	4	1	5	27*	23	5
CC(C)c1ccc(N(CC(=O)NC2CCCC2)C(=O)CCC(=O)Nc2nccs2)cc1	1	-1	-1	1	5	2
COC(=O)CNC(c1ccccc1)c1cc(C)ccc1NC(=O)CNC(=O)OCc1ccccc1 (stereo not drawn)	-2	5	9	30*	10	4
Cc1nnsc1C(=O)NC(C)C12CC3CC(CC(C3)C1)C2 (stereo not drawn)	29*	2	3	1	5	2
COc1cc(/C=C/C(=O)OCC(=O)Nc2cccc(F)c2)ccc1O	2	.	11	28*	93*	.
CN(CC(=O)Nc1ccc(OC(F)(F)F)cc1)C(=O)/C=C/c1ccco1	8	.	8	4	4	.
O=c1[nH]n2c(=O)c3c([nH]c2c1N=Nc1cccc(Cl)c1)CCC3	10	17*	3	24	16	3
O=C(CSc1nnc(CNC(=O)c2cccs2)o1)Nc1cccc(C(F)(F)F)c1	26*	-2	4	3	4	2
COc1ccc(NC(=O)C2CCCO2)cc1OC (stereo not drawn)	3	-4	2	1	-1	-1
COCCN(C(=O)CCc1ccccc1OC)c1nnc(-c2cccnc2)s1	6	2	2	25*	6	0
N=c1n(Cc2ccccc2)c2ccccc2n1CC(O)c1ccco1 (stereo not drawn)	38*	1	28*	3	46*	-1
Cc1ccc(C(=O)Nc2ccccc2C(=O)NC(CC(=O)O)C(=O)O)cc1 (stereo not drawn)	0	-5	-4	2	-5	0
CCCCCCCCCCCCCC(=O)O	35*	-2	14	2	12	3
Cc1ccc(C)c(NC(=O)CN(C)C(=O)c2ccc3[nH]c4c(c3c2)CC(C)CC4)c1 (stereo not drawn)	40*	-2	5	8	3	7
CCCCn1c(NC(=O)c2ccc(F)cc2)c(C#N)c2nc3ccccc3nc21	.	5	.	9	.	14*
COCCNC(=O)/C(C#N)=C\c1ccc(CNS(=O)(=O)c2ccc(C)cc2)o1	3	-2	4	2	-1	0
COCCCNC(=O)c1ccc2c(=O)n(Cc3ccc4c(c3)OCO4)c(=S)[nH]c2c1	4	17*	3	3	-8	3
Cc1ccc(S(=O)(=O)N2CCCC(C(=O)NCCC3=CCCCC3)C2)cc1 (stereo not drawn)	15	-8	4	1	-2	2
SMILES	PAFAH1B2 FP inh	PP1 counter	PAFAH1B3 FP inh	pPAFAH inh	PAFAH2 inh	PP5 primary
COCCn1c(N)c(S(=O)(=O)c2cccs2)c2nc3ccccc3nc21	25*	-9	48*	-5	11	6
Cc1ccc(Cn2c(N3CCN(C)CC3)nc3c2c(=O)[nH]c(=O)n3C)cc1	6	-1	4	-1	1	1
Cc1ccc(CNC(=O)c2ccc(N3CCC4(CC3)CC(c3ccccc3)=NO4)c(NC(=O)c3ccc(Cl)c([N+](=O)[O-])c3)c2)cc1	1	15*	-7	4	-9	0
CCCC(=O)Nc1sc(-c2ccccc2)c(-c2ccccc2)c1C(=O)O	42*	2	-1	6	5	-2
Cc1c(Cl)ccc2c(C(=O)NCCCn3nccc3C)cc(-c3ccccn3)nc12	-2	2	6	-4	-2	5
COc1ccc(S(=O)(=O)CC(=O)Nc2ccccc2Cl)cc1	1	-3	-3	0	3	3
COC(=O)c1c(-c2snnc2C)n[nH]c1C	-1	-2	4	2	0	-1
COC(=O)c1c(NC(=O)COC(=O)CCNS(=O)(=O)c2ccccc2)sc(C)c1C	3	-1	2	26*	9	2
CC12CC3CC(C)(C1)CC(C(=O)Nc1nncs1)(C3)C2	28*	-1	-1	3	-8	-1
CCC(c1nnnn1CCc1ccccc1)N(Cc1ccco1)Cc1cc2c(C)ccc(C)c2[nH]c1=O (stereo not drawn)	5	16*	0	3	6	1
O=C(O)c1ccc(N/N=C/C2=C(N3CCOCC3)C(=C\c3ccccc3)/CC2)cc1	4	5	8	28*	8	2
O=C(Cc1ccccc1)c1c[nH]c(C(=O)NCCCn2ccnc2)c1	.	-4	.	1	.	0
CC(=O)c1cccc(-c2csc(N3CCC(C(N)=O)CC3)n2)c1	3	.	1	-5	9	.
N#Cc1c(N2CCN(C(=O)c3ccccc3)CC2)nc(-c2ccccc2)c2c1CCCC2	2	16*	4	10	-2	1
CCOc1ccc(S(=O)(=O)N2CCCCC2)cc1NC(=O)CN1C(=O)NC(C)(c2ccc(C)cc2)C1=O (stereo not drawn)	1	1	2	27*	6	2
O=C1C2CCCCN2C(=O)N1CCN1CCN(c2ccc([N+](=O)[O-])cc2)CC1 (stereo not drawn)	0	-3	5	6	4	0
Cn1c(=O)oc2cc(S(=O)(=O)NCCC(=O)NCCc3ccc(Cl)cc3)ccc21	32*	3	1	14	-4	-1
CC(=O)NC12CC3CC(C1)CC(C(=O)OCC(=O)Nc1c(F)cccc1F)(C3)C2	3	-1	2	0	0	0
